Among the test systems are NCI-H23 lung; NCI-H226 lung; NCI-H322M lung; HOP-62 NSCLC; NCI-H460 lung; HOP-92 NSCLC; NCI-H522 lung; A549/ATCC NSCLC; 786-0 renal; COLO 205 colon; DU-145 prostate; K-562 leukemia; MALME-3M melanoma; MDA-MB-231 breast; RXF 393 renal; SF-268 CNS; SF-295 CNS; SF-539 CNS; UACC-257 melanoma; M14 melanoma.
What all share (assay): NCI-60 one-dose screen, 48 h (100 = growth as untreated, 0 = no growth, -100 = all killed)
Holding throughout (settings): 10 µM unless noted

Molecules are shown by their SMILES. Several values for one entry are separate records, joined by “and”; a condition that tells them apart may be missing. Equal values may be shown once. About 83,000 compounds went through this panel and 20% of them were active in at least one assay; those are over-represented in the sample as a whole.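 48-hour exposure, single concentration, 96-well plates; percent growth endpoint where 0 means no net growth. Active: below 10.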 Activity calls are given as the source filed them.

Regarding `Oc1cc(Cl)ccc1Oc1ccc(Cl)cc1Cl`, the growth in the experiment on NCI-H23 lung is 7.13% (active); in the experiment on NCI-H226 lung, 99.7% (inactive); in the experiment with NCI-H322M lung, 97.6% (inactive); with HOP-62 NSCLC, 20.5% (inactive); in the experiment with NCI-H460 lung, 3.2% (active); in the experiment with HOP-92 NSCLC, -11.4% (active). The growth in the experiment with NCI-H522 lung was -4.34% (active); with A549/ATCC NSCLC it was 37.5% (inactive); in the experiment with 786-0 renal, 86.4% (inactive); with COLO 205 colon, 105% (inactive); with DU-145 prostate, 14.5% (inactive); in the experiment on K-562 leukemia, 11% (inactive). In addition, the growth was 5.91% (active) in the experiment with MALME-3M melanoma; 8.82% (active) in the experiment with MDA-MB-231 breast; -9.98% (active) with RXF 393 renal; 21.5% (inactive) in the experiment with SF-268 CNS; 7.37% (active) in the experiment with SF-295 CNS; 14.7% (inactive) in the experiment on SF-539 CNS. The growth in the experiment with UACC-257 melanoma was 21.4% (inactive).
On to `CC(=O)OC1CC2(O)C(CCC3(C)C(c4ccc(=O)oc4)CCC32O)C2(C)CCC(OC3OC(CO)C(O)C(O)C3O)C=C12` (stereo not given), for which the growth in the experiment on NCI-H23 lung is -57.2% (active); with NCI-H226 lung, -91.6% (active); in the experiment with NCI-H322M lung, -81.6% (active); with HOP-62 NSCLC it was -70.7% (active); with NCI-H460 lung, -75.3% (active); in the experiment with HOP-92 NSCLC, -24.2% (active). Moreover, the growth with NCI-H522 lung was -39.2% (active); in the experiment on A549/ATCC NSCLC, -72.9% (active); in the experiment with 786-0 renal, -74.6% (active); with COLO 205 colon, -47.1% (active); in the experiment with DU-145 prostate, -100% (active); in the experiment with K-562 leukemia it was -30.4% (active). Moreover, the growth with MALME-3M melanoma was -43.7% (active); in the experiment with MDA-MB-231 breast it was -20.3% (active); in the experiment on RXF 393 renal, -45% (active); in the experiment on SF-268 CNS, -97.4% (active); in the experiment with SF-295 CNS, -62.2% (active); with SF-539 CNS, -97.9% (active). Also, the growth with UACC-257 melanoma is -62.3% (active).
Turning to `C[C@@H]1C/C=C\C(=O)O[C@H](/C=C/C#C/C=C/C(C)(C)[C@@H](O)c2cccc(O)c2Br)[C@@H](C)/C=C/[C@H](C)C[C@H](OC(N)=O)C1`, the growth in the experiment on NCI-H23 lung was 40.6% (inactive); with NCI-H226 lung it was 20.1% (inactive); in the experiment with NCI-H322M lung it was 54.1% (inactive); with HOP-62 NSCLC, 13.1% (inactive); in the experiment on NCI-H460 lung, 17.1% (inactive); with HOP-92 NSCLC, 9.34% (active). For the same compound, the growth with NCI-H522 lung was 16.7% (inactive); in the experiment on A549/ATCC NSCLC it was 28.5% (inactive); in the experiment on 786-0 renal, 37.2% (inactive); in the experiment with COLO 205 colon it was -26.1% (active); with DU-145 prostate, 47.6% (inactive); in the experiment on K-562 leukemia, 6.76% (active). In addition, the growth is 28.4% (inactive) in the experiment on MALME-3M melanoma; 2.09% (active) with MDA-MB-231 breast; 27.4% (inactive) in the experiment on RXF 393 renal; 40.4% (inactive) in the experiment on SF-268 CNS; -6.34% (active) with SF-295 CNS; 30.6% (inactive) in the experiment with SF-539 CNS. In addition, the growth in the experiment with UACC-257 melanoma was -11.1% (active).
With `COc1cc2c(cc1OC)-c1c3c(cc4c1[C@@H](C2)N(C)CC4)OCO3`, the growth was 51.3% (inactive) in the experiment with NCI-H23 lung; 51% (inactive) in the experiment on NCI-H226 lung; 36.9% (inactive) in the experiment on NCI-H322M lung; 44.3% (inactive) in the experiment on HOP-62 NSCLC; 17.3% (inactive) with NCI-H460 lung; 6.02% (active) in the experiment with HOP-92 NSCLC. For the same compound, the growth was 5.61% (active) in the experiment with NCI-H522 lung; 53.3% (inactive) in the experiment on A549/ATCC NSCLC; 40.2% (inactive) in the experiment with 786-0 renal; 31.4% (inactive) in the experiment with COLO 205 colon; 45.3% (inactive) in the experiment with DU-145 prostate; 13.1% (inactive) in the experiment on K-562 leukemia. The growth in the experiment on MALME-3M melanoma was 54.3% (inactive); in the experiment with MDA-MB-231 breast, 55.1% (inactive); in the experiment with RXF 393 renal it was 35.2% (inactive); in the experiment with SF-268 CNS it was 50.5% (inactive); in the experiment on SF-295 CNS it was 51.6% (inactive); in the experiment on SF-539 CNS, 34.1% (inactive). Further, the growth in the experiment with UACC-257 melanoma was 35.5% (inactive); in the experiment with M14 melanoma it was 54.9% (inactive).
For the compound `CN(C)[C@@H]1C(=O)C(C(N)=O)=C(O)[C@@]2(O)C(=O)C3=C(O)c4c(O)ccc(Cl)c4[C@@](C)(O)[C@H]3C[C@@H]12`, the growth was 99.6% (inactive) and 88.6% (inactive) with NCI-H23 lung; 93.3% (inactive) and 95.3% (inactive) in the experiment with NCI-H226 lung; 84.8% (inactive) and 105% (inactive) in the experiment on NCI-H322M lung; 90.3% (inactive) in the experiment with HOP-62 NSCLC; 88.9% (inactive) and 101% (inactive) in the experiment with NCI-H460 lung; 75.7% (inactive) and 11.8% (inactive) in the experiment on HOP-92 NSCLC. Also, the growth in the experiment on NCI-H522 lung is 79.4% (inactive) and 32.7% (inactive); with A549/ATCC NSCLC it was 97% (inactive); with 786-0 renal, 91.3% (inactive) and 71.2% (inactive); in the experiment with COLO 205 colon, 92.8% (inactive) and 97.8% (inactive); in the experiment on DU-145 prostate, 103% (inactive); with K-562 leukemia, 109% (inactive) and 93.8% (inactive). For the same compound, the growth in the experiment on MALME-3M melanoma was 79.3% (inactive) and 80.7% (inactive); with MDA-MB-231 breast, 103% (inactive) and 98% (inactive); with RXF 393 renal it was 96.1% (inactive) and 94.3% (inactive); with SF-268 CNS, 94.8% (inactive) and 98.9% (inactive); in the experiment with SF-295 CNS, 90.1% (inactive) and 103% (inactive); with SF-539 CNS, 93.3% (inactive) and 92.1% (inactive). Also, in the experiment with UACC-257 melanoma, the growth was 108% (inactive) and 106% (inactive).
Consider `Clc1ccc(COC(Cn2ccnc2)c2ccc(Cl)cc2Cl)c(Cl)c1` (stereo not given), for which the growth was 40.6% (inactive) and 25.2% (inactive) in the experiment with NCI-H23 lung; 68.3% (inactive) and 75.9% (inactive) with NCI-H226 lung; 94.1% (inactive) and 85.6% (inactive) in the experiment with NCI-H322M lung; 71.3% (inactive) and 84.9% (inactive) with HOP-62 NSCLC; 56.8% (inactive) and 55.9% (inactive) with NCI-H460 lung; -1.54% (active) and 14.5% (inactive) in the experiment with HOP-92 NSCLC. In addition, the growth in the experiment with NCI-H522 lung was 39% (inactive) and 41.5% (inactive); in the experiment on A549/ATCC NSCLC it was 37.3% (inactive) and 12.5% (inactive); with 786-0 renal it was 48.9% (inactive) and 49.6% (inactive); in the experiment with COLO 205 colon it was 57.2% (inactive) and 57.9% (inactive); in the experiment with DU-145 prostate it was 76.8% (inactive) and 69.8% (inactive); with K-562 leukemia, 25.5% (inactive) and 13.7% (inactive). Besides, the growth in the experiment on MALME-3M melanoma was 56.1% (inactive) and 75.3% (inactive); in the experiment with MDA-MB-231 breast, 49.5% (inactive) and 66.9% (inactive); in the experiment on RXF 393 renal it was 72.1% (inactive) and 10.9% (inactive); in the experiment with SF-268 CNS, 70.2% (inactive) and 77.8% (inactive); in the experiment with SF-295 CNS, 30.4% (inactive) and 51.3% (inactive); with SF-539 CNS, 80.4% (inactive) and 70.1% (inactive). For the same compound, the growth in the experiment with UACC-257 melanoma was 61.2% (inactive) and 48% (inactive); in the experiment on M14 melanoma, 29.2% (inactive).
For the compound `COC[C@H]1OC(=O)c2coc3c2[C@@]1(C)C1=C(C3=O)[C@@H]2CCC(=O)[C@@]2(C)C[C@H]1OC(C)=O`, the growth in the experiment with NCI-H23 lung was 56.5% (inactive); in the experiment with NCI-H226 lung it was 62.5% (inactive); with NCI-H322M lung it was 35.3% (inactive); in the experiment on HOP-62 NSCLC, 57.7% (inactive); in the experiment on NCI-H460 lung, 43% (inactive); in the experiment on HOP-92 NSCLC it was -0.194% (active). The growth was 48.4% (inactive) with NCI-H522 lung; 10.1% (inactive) with A549/ATCC NSCLC; 39.3% (inactive) with 786-0 renal; 65.2% (inactive) in the experiment on COLO 205 colon; 45.2% (inactive) in the experiment with DU-145 prostate; 70.7% (inactive) with K-562 leukemia. For the same compound, the growth in the experiment on MALME-3M melanoma was 32.8% (inactive); in the experiment on MDA-MB-231 breast, 67.8% (inactive); with RXF 393 renal, 10.4% (inactive); in the experiment with SF-268 CNS it was 51.8% (inactive); in the experiment with SF-295 CNS it was 39.5% (inactive); with SF-539 CNS it was 28.6% (inactive). Besides, the growth with UACC-257 melanoma was 23% (inactive).

Source of the values: PubChem BioAssay (NCI).
